# Measured values published in PubChem BioAssay (NCATS).
# Results filed as inconclusive are left out. Where a call stands in place of a potency, no number is given. The source made the active and inactive calls. The call rests on the fitted dose curve; in most records, active means well fitted curve in the direction sought with a large enough effect; inconclusive means small, poorly fitted or top-dose-only effect, or another doubt; inactive means no such curve, though single readings can be large; an effect the other way counts as inactive or inconclusive.
# How the values were obtained:
# [1] = ZIKV-mCherry secondary qHTS for Zika virus inhibitors (AID 1347158); further: top concentration of the series differs between compounds
# Procedure, shortened: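 This orthogonal imaging screen measured ZIKV-mCherry infection of Vero cells exposed to compound, MOI 1, 48-72 h. Percent infection came from segmented nuclei scored mCherry-positive above 3 SD of negative controls.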
# [2] = OV-KATE Cancer Cell Toxicity qHTS against the NCATS CANVASS Library (AID 1347345)
# Procedure, shortened: (§1)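 Step one: seed 1000 cells per well. Step two: incubate 4 h. Step three: add test compounds in 11 concentrations. Step four: culture 72 h, then add CellTiter-Glo and record luminescence after 15min.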
# [3] = HPAF-II Cancer Cell Toxicity qHTS against the NCATS CANVASS Library (AID 1347346); settings: HPAF-II viability, CellTiter-Glo ATP luminescence, 72 h; further: potency means the concentration at half of the fitted maximal effect; nearly all actives have a fitted effect of over 55% in size
# Procedure, shortened: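 Using 1000 HPAF-II cells per well, we titrated compounds over 11 concentrations for 72 h at 37 degrees C/5% CO2, with bortezomib as control. Cell survival was quantified by CellTiter-Glo luminescence.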
# [4] = UWB1.289 Cancer Cell Toxicity qHTS against the NCATS CANVASS Library (AID 1347347); further: nearly all actives have a fitted effect of over 60% in size
# Procedure, shortened: as §1
# [5] = OV-SAHO Cancer Cell Toxicity qHTS against the NCATS CANVASS Library (AID 1347348); further: nearly all actives have a fitted effect of over 55% in size
# Procedure, shortened: as §1
# [6] = SW1088 Cancer Cell Toxicity qHTS against the NCATS CANVASS Library (AID 1347350); settings: SW1088 viability, CellTiter-Glo luminescence, 72 h; at 38.3 µM (top of the series); further: nearly all actives have a fitted effect of over 75% in size
# Procedure, shortened: as §1
# [7] = U-118MG Cancer Cell Toxicity qHTS against the NCATS CANVASS Library (AID 1347351)
# Procedure, shortened: as §1
# [8] = COV-362 Cancer Cell Toxicity qHTS against the NCATS CANVASS Library (AID 1347352)
# Procedure, shortened: (§2)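 Using an ATP-based luminescent reagent after three days of treatment, toxicity is scored across an eleven-concentration range in wells holding 1000 cells each.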
# [9] = A2780 Cisplatin Sensitive Ovarian Cancer Cell Toxicity qHTS against the NCATS CANVASS Library (AID 1347353); settings: A2780 ovarian cancer viability, ATPLite luminescence, 72 h; at 46.1 µM (top of the series); further: nearly all actives have a fitted effect of over 60% in size
# Procedure, shortened: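 Quantitative HTS format: eleven compound concentrations applied to pre-seeded cells, 72 h incubation at 37 °C, then ATP detection by luminescence.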
# [10] = UWB1.289-WTBRCA1 Cancer Cell Toxicity qHTS against the NCATS CANVASS Library (AID 1347354)
# Procedure, shortened: as §2
# [11] = HEK-293 Cancer Cell Toxicity qHTS against the NCATS CANVASS Library (AID 1347355); settings: HEK-293 viability, CellTiter-Glo luminescence, 72 h; at 46.1 µM (top of the series); further: nearly all actives have a fitted effect of over 65% in size
# Procedure, shortened: as §2
# [12] = Vero cells viability qHTS for Zika virus inhibitors (AID 1347167)
# Procedure, shortened: (§3)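 qHTS titration; 24-48 h compound exposure, 37 degrees C/5% CO2; DMEM, 4% FBS; CellTiter Glo ATP luminescence.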
# [13] = HepG2 cells viability qHTS for Zika virus inhibitors (AID 1347168)
# Procedure, shortened: as §3
# [14] = Tertiary RLuc qRT-PCR qHTS assay for Zika virus inhibitors (AID 1347169); further: top concentration of the series differs between compounds; nearly all actives have a fitted effect of over 55% in size
# Procedure, shortened: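 Luminescence read-out: live-cell Renilla luciferase substrate applied to infected Vero cells, signal measured after 1-1.5 hrs. Cells had received compound before ZIKV-RLuc (Cambodian strain, MOI 1-2) infection and were incubated 48-72 hrs at 37 degrees C.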
smiles,measurement,setting,value
O=c1c(O)c(-c2ccc(O)c(O)c2)oc2cc(O)cc(O)c12,outcome,[1],inactive
Cn1ccc2cc3c(cc21)CCN3C(=O)Nc1cccnc1,outcome,[1],inactive
COc1ccc2[nH]cc(CCNC(C)=O)c2c1,outcome,[2],inactive
same,Potency,[3],5.95 µM (active)
same,outcome,[4],inactive
same,outcome,[5],inactive
same,outcome,[6],inactive
same,outcome,[7],inactive
same,outcome,[8],inactive
same,outcome,[9],inactive
same,outcome,[10],inactive
same,outcome,[11],inactive
CN(Cc1cnc2nc(N)nc(N)c2n1)c1ccc(C(=O)N[C@@H](CCC(=O)O)C(=O)O)cc1,Potency,[12],inactive
same,outcome,[13],inactive
same,Potency,[14],inactive
